Reference: PubChem BioAssay (NCATS)
Several values for one entry are separate records, joined by “and”; a condition that tells them apart may be missing. Equal values may be shown once. Inconclusive results are not listed. Activity calls are given as the source filed them. Unless noted, calls come from the whole dose curve; as a rule, active = well fitted curve in the direction sought with a large enough effect; inconclusive = small, poorly fitted or top-dose-only effect, or another doubt; inactive = no such curve, though single readings can be large; an effect the other way counts as inactive or inconclusive.

How the values were obtained:
[1] = Cellular Toxicity (caspase-3) HepG2 (AID 654);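 note: cells exposed to compound for 16 hours before reading; 0% = DMSO alone and 100% = caspase signal from 100 µM tamoxifen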
Summary of the method: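 HepG2 cells (1500/well) were treated 16 h at 37 °C in complete medium, then caspase 3/7 activity was read by Caspase-Glo luminescence. Data were normalized to DMSO and 100 uM tamoxifen; AC50 came from Hill-equation fits of qHTS concentration-response.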

[2] = Cellular Toxicity (caspase-3) SK-N-SH (AID 661);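 note: 0% = DMSO basal and 100% = 10 µM staurosporine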
Summary of the method: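 Human SK-N-SH neuroblastoma cells, 1500/well, were exposed to compounds for 16 hours at 37 °C. Caspase-Glo 3/7 luminescence was normalized to DMSO (basal) and 10 uM staurosporine (100%), and AC50 came from a Hill fit.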

[3] = Cellular Toxicity (caspase-3) Hek293 (AID 664); settings: HEK293 caspase-3 activation, DMSO = 0%, 100 µM tamoxifen = 100%; at 92.2 µM (top of the series);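 note: cells exposed to compound for 16 h at 37 °C before readout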
Summary of the method: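 HEK293 cells in complete medium treated 16 h at 37 °C, then Caspase-Glo 3/7 luminescence read after 20 min at room temperature. Normalized to DMSO and 100 uM tamoxifen; AC50 from Hill fit of concentration-response.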

[4] = Cellular Toxicity (caspase-3) N2a (AID 665);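 note: compound exposure lasted 16 h at 37 °C before readout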
Summary of the method: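 Mouse N2a neuroblastoma cells, 1500 per well, treated 16 h at 37 °C in complete medium; caspase-3/7 activity by Caspase-Glo luminescence after 1 h. Normalized to DMSO and 10 uM staurosporine; AC50 from Hill fits.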

[5] = Cellular Toxicity (caspase-3) NIH 3T3 (AID 666);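 note: 0% = DMSO basal and 100% = 100 µM tamoxifen stimulation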
Summary of the method: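 Mouse NIH 3T3 fibroblasts (1000/well) treated 16 h at 37 C; caspase-3/7 activity measured by Caspase-Glo 3/7 luminescence after 20 min. Normalized to DMSO and 100 uM tamoxifen; AC50 from Hill fits.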

[6] = Cellular Toxicity (caspase-3) Renal Proximal Tubule (AID 667);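 note: cells exposed to compound for 16 hours at 37 °C before detection; 0% = DMSO basal and 100% = 10 µM staurosporine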
Summary of the method: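 Caspase-Glo 3/7 read-out, rat primary kidney proximal tubule cells. Compound exposure 16 h, 37 °C; detection after 1 h at RT. Activity scaled to DMSO and 10 uM staurosporine.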

[7] = MultiTox-Fluor Cytotoxicity Assay - LYMP1-003 - Dead Cells (AID 961);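 note: 0% = DMSO and 100% = tetraoctylammonium bromide; nearly all actives have a fitted effect of over 70% in size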
Summary of the method: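 Human lymphoblastoid LYMP1-003 cells (2500/well) were treated with compounds for 16 hr at 37 C in complete medium. Dead-cell protease release was read by bis-AAF-R110 fluorescence (Ex/Em 485/520). AC50 came from Hill fits, normalized to DMSO and 15 uM tetraoctylammonium bromide.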

[8] = Cell Viability - LYMP2-003 (AID 965);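 note: cells exposed to compounds for 24 h before reading; 0% = DMSO only and full effect = 92 µM tetraoctylammonium bromide; nearly all actives have a fitted effect of over 50% in size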
Summary of the method: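 qHTS, human lymphoblastoid line, 2500 cells/well, complete medium. 24 h drug, 37 C. ATP-based luminescent readout; Hill-fit AC50.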

[9] = Cell Viability - LYMP2-009 (AID 968);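 note: 0% = DMSO alone and the full-kill end = tetraoctylammonium bromide at 92 µM; nearly all actives have a fitted effect of over 55% in size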
[10] = Cell Viability - LYMP2-013 (AID 970);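 note: 0% = DMSO only and full inhibition = tetraoctylammonium bromide control; nearly all actives have a fitted effect of over 55% in size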
Summary of the method: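 Human lymphoblastoid LYMP2-013 cells, 2500/well, treated 24 h at 37 C in complete medium; viability as intracellular ATP by CellTiter-Glo luminescence after 30 min. AC50 from Hill fits of qHTS concentration-response.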

[11] = Cell Viability - LYMP2-025 (AID 976);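 note: plate controls were DMSO only for no effect and tetraoctylammonium bromide control for full effect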
Summary of the method: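 Human lymphoblastoid LYMP2-025 cells, 2500/well, exposed 24 h at 37 C in complete medium in 1536-well qHTS. Viability as cellular ATP by CellTiter-Glo luminescence; AC50 from Hill fits of concentration-response data.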

[12] = Cell Viability - LYMP2-006 (AID 978);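 note: cells exposed to compound for 24 hours; % is set by controls: 0 for no effect and ±100 for the full control effect; nearly all actives have a fitted effect of over 60% in size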
Summary of the method: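 In this cytotoxicity screen, the human lymphoblastoid line grew in complete medium with test compounds for 24 hr at 37 C. Cellular ATP served as the viability signal.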

[13] = Cell Viability - LYMP2-007 (AID 979);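 note: cells exposed to compound for 24 h before reading; 0% = DMSO only and the negative end = 92 µM tetraoctylammonium bromide; nearly all actives have a fitted effect of over 60% in size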
Summary of the method: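 Human lymphoblastoid LYMP2-007 cells (2500/well) preincubated 5 h at 37 C, then treated 24 h at 37 C in complete medium. Viability by CellTiter-Glo ATP luminescence after 30 min at room temperature; AC50 from Hill fits.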

[14] = Cell Viability - LYMP2-008 (AID 980); note: % is set by controls: 0 for no effect and ±100 for the full control effect; nearly all actives have a fitted effect of over 60% in size
Summary of the method: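 LYMP2-008 lymphoblastoid cells (2500/well) plated 5 h, then treated 24 h at 37 C in complete medium. Viability read as intracellular ATP by CellTiter-Glo luminescence after 30 min at room temperature; AC50 from Hill fits.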

[15] = Cell Viability - LYMP1-002 - Assay at 24 hr (AID 993); note: % is set by controls: 0 for no effect and ±100 for the full control effect
Summary of the method: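 Human lymphoblastoid LYMP1-002 cells (2500/well) treated 24 h at 37 °C; viability as intracellular ATP by CellTiter-Glo luminescence. Tetraoctylammonium bromide as positive control; AC50 from Hill-equation fits of qHTS concentration-response.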

[16] = qHTS Assay for Identification of Small Molecule Inducers of Hypoxia Response (AID 2120; active = well fitted curve in the direction sought with a large enough effect in the signal ratio, with a control signal flat, not every such curve was filed as active; the % refers to the signal ratio; note: 0% is about no effect)
Summary of the method: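 HRE-bla ME-180 cells in Opti-MEM with 0.5% dialyzed FBS, pre-plated 4-5 h, then compound titration for 17 h at 37 degrees Celsius. CCF4 loaded 2.5 h at room temperature; 460/530 nm ratio gave %Activity and AC50 for induction.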

[17] = target: Peroxisome proliferator-activated receptor alpha (Homo sapiens) (UniProt Q07869); test: qHTS assay for small molecule agonists of the peroxisome proliferator-activated receptor alpha (PPARalpha) signaling pathway (AID 651778); settings: PathHunter PPARalpha complementation, chemiluminescence, 6 h; hits give high values; note: % of control where 0% means no effect
Sequence of Peroxisome proliferator-activated receptor alpha (Homo sapiens) (Q07869 whole entry, looked up): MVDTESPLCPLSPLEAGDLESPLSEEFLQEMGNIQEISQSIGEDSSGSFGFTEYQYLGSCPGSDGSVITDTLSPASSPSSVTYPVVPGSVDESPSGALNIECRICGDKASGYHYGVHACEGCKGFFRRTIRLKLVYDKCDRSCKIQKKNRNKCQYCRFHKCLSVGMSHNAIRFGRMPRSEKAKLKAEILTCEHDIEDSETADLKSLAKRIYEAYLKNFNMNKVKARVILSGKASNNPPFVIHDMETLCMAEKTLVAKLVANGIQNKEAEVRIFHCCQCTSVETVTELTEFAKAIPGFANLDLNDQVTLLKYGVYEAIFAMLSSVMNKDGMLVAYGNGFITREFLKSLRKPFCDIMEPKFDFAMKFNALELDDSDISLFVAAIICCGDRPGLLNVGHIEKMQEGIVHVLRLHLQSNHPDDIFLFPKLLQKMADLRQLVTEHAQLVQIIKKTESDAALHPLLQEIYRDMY
Summary of the method: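 Chemiluminescence from complemented enzyme reported PPARalpha activation in cells after 6 hr of compound treatment at 37 C. The detection reagent was incubated for 60 min at room temperature, and compounds were scored as agonists.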

[18] = qHTS assay for small molecule agonists of the antioxidant response element (ARE) signaling pathway measured by Nrf2-dependant transcriptional activity - cell viability counter screen (AID 720653; active = well fitted curve in the direction sought with a large enough effect in the repeat runs; an effect the other way counts as inactive or inconclusive; note: % is set by controls: 0 for no effect and ±100 for the full control effect); settings: ARE-bla HepG2 viability, CellTiter-Glo ATP luminescence, 16 h; hits give low values
Summary of the method: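 Cytotoxicity counter screen: intracellular ATP quantified by CellTiter-Glo luminescence in the same ARE-bla HepG2 plates, after 16 h compound exposure and a 2 h beta-lactamase substrate step.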

[19] = qHTS assay for cell viability of HEK293 cells (AID 743288); settings: ATP luminescence (CellTiter-Glo), 18 h, hits give low values; note: % is set by controls: 0 for no effect and ±100 for the full control effect; nearly all actives have a fitted effect of over 50% in size
Summary of the method: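 Luminescent ATP quantitation served as the viability read-out. Cells (parental HEK293, 2,000/well) received compounds after at least 5 h at 37 C and were exposed for 18 h before a 30 min room-temperature reagent step.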

[20] = qHTS assay for cell viability of the p53RE-bla HCT-116 cell line (AID 743292); note: % is set by controls: 0 for no effect and ±100 for the full control effect; nearly all actives have a fitted effect of over 55% in size
Summary of the method: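 Quantitative high-throughput format: compounds in DMSO were pinned onto p53RE-bla HCT-116 cells (4,000/well) and incubated 16 h at 37 C. Total intracellular ATP, read by CellTiter-Glo luminescence, reflects viable cell number.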

Clc1cccc(Cl)c1Cl
inactive: outcome [1] | Potency [2] | caspase-3 activation [3] -0.313% | outcome [4] | Potency [5] | outcome [6] | Potency [7] | Potency [8] | Potency [9] | Potency [10] | Potency [11] | Potency [12] | Potency [13] | Potency [14] | Potency [15] | Potency [16] | max response [17] -3.74% and -0.322% | max response [18] -3.73% and 1.34% | max response [19] -5.25% and -0.775% | Potency [20]

CC(C#N)CCC#N (stereo not drawn)
inactive: outcome [1] | Potency [2] | caspase-3 activation [3] 0.584% | outcome [4] | Potency [5] | outcome [6] | Potency [7] | Potency [8] | Potency [9] | Potency [10] | Potency [11] | Potency [12] | Potency [13] | Potency [14] | Potency [15] | Potency [16] | max response [17] -3.28% | max response [18] 0.528% | max response [19] -7.04% | Potency [20]

CCOS(C)(=O)=O
inactive: outcome [1] | Potency [2] | caspase-3 activation [3] -3.11% | outcome [4] | Potency [5] | outcome [6] | Potency [7] | Potency [8] | Potency [9] | Potency [10] | Potency [12] | Potency [13] | Potency [14] | Potency [15] | Potency [16] | max response [17] 0.417% | max response [18] -5.61% | max response [19] -14.8% | Potency [20]

Cc1ccc(N)cc1N
inactive: outcome [1] | Potency [2] | caspase-3 activation [3] 0.128% | outcome [4] | Potency [5] | outcome [6] | Potency [7] | Potency [8] | Potency [9] | Potency [10] | Potency [11] | Potency [12] | Potency [13] | Potency [14] | Potency [15] | Potency [16] | max response [17] 6.43% and -0.158% | max response [18] 0.265% and 5.03% | max response [19] 6.42% and -0.208% | Potency [20]

N#CCBr
inactive: outcome [1] | Potency [2] | caspase-3 activation [3] 1.09% | outcome [4] | Potency [5] | outcome [6] | Potency [7] | Potency [8] | Potency [9] | Potency [10] | Potency [11] | Potency [12] | Potency [13] | Potency [14] | Potency [15] | Potency [16] | max response [17] -0.274% | max response [18] -10.6% | max response [19] -4.55% | Potency [20]

CCOC(=O)C1OC1(C)c1ccccc1 (stereo not drawn)
inactive: outcome [1] | Potency [2] | caspase-3 activation [3] 1.59% | outcome [4] | Potency [5] | outcome [6] | Potency [7] | Potency [8] | Potency [9] | Potency [10] | Potency [11] | Potency [12] | Potency [13] | Potency [14] | Potency [15] | Potency [16] | max response [17] 4.47% | max response [18] -18.9% | max response [19] 7.29% | Potency [20]

O=C(O)c1cc(Cl)ccc1Cl
inactive: outcome [1] | Potency [2] | caspase-3 activation [3] -1.49% | outcome [4] | Potency [5] | outcome [6] | Potency [7] | Potency [8] | Potency [9] | Potency [10] | Potency [11] | Potency [12] | Potency [13] | Potency [14] | Potency [15] | Potency [16] | max response [17] 5.32% | max response [18] -0.443% | max response [19] -1.88% | Potency [20]

O=P(OCCCl)(OCCCl)OCCCl
inactive: outcome [1] | Potency [2] | caspase-3 activation [3] 4.86% | outcome [4] | Potency [5] | outcome [6] | Potency [7] | Potency [9] | Potency [10] | Potency [11] | Potency [12] | Potency [13] | Potency [14] | Potency [15] | Potency [16] | max response [17] -2.47% | max response [18] 4.31% | max response [19] -2.52% | Potency [20]

CCCCOCC1CO1 (stereo not drawn)
inactive: outcome [1] | Potency [2] | caspase-3 activation [3] 3.87% | outcome [4] | Potency [5] | outcome [6] | Potency [7] | Potency [8] | Potency [9] | Potency [10] | Potency [11] | Potency [12] | Potency [13] | Potency [14] | Potency [15] | Potency [16] | max response [17] -2.14% | max response [18] -2.9% | max response [19] -19.5% | Potency [20]

ClCCOCCCl
inactive: outcome [1] | Potency [2] | caspase-3 activation [3] -1.83% | outcome [4] | Potency [5] | outcome [6] | Potency [7] | Potency [8] | Potency [9] | Potency [10] | Potency [11] | Potency [12] | Potency [13] | Potency [14] | Potency [15] | Potency [16] | max response [17] -1.95% | max response [18] -1.62% | max response [19] -0.0116% | Potency [20]

BrCCc1ccccc1
inactive: outcome [1] | Potency [2] | caspase-3 activation [3] 0.126% | outcome [4] | Potency [5] | outcome [6] | Potency [7] | Potency [8] | Potency [9] | Potency [10] | Potency [11] | Potency [12] | Potency [13] | Potency [14] | Potency [15] | Potency [16] | max response [17] -3.08% | max response [18] -7.12% | max response [19] -1.44% | Potency [20]

Brc1cccc(-c2ccccc2)c1
inactive: outcome [1] | Potency [2] | caspase-3 activation [3] -1.08% | outcome [4] | Potency [5] | outcome [6] | Potency [7] | Potency [8] | Potency [9] | Potency [10] | Potency [11] | Potency [12] | Potency [13] | Potency [14] | Potency [15] | Potency [16] | max response [17] -1.43% | max response [18] -6.68% | max response [19] 8.7% | Potency [20]
